Measured values: PubChem BioAssay AID652053 (Broad Institute, 2013)
The whole screen tested about 1,300 compounds, of which about 930 (72%) were called active.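 How the source made its calls: active means fitted curve reaches 40% activation signal increase at or below the top valid tested concentration in every replicate test; inconclusive means replicate tests disagree in their calls; inactive means all replicate tests inactive, including effects opposite the expected signal rise.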 So high a share suggests a set chosen from earlier hits. A selection follows. Potency and affinity values are given separately.

Assay: suppression of miR-122 activity, Renilla luciferase sensor – cell-based, Huh7 psiCHECK-miR122, cherry-pick, dose response (AID 652053)
Conditions: Huh7 psiCHECK-miR122 Renilla luciferase reporter, 48 h; series mostly up to 35 µM; activation (miR-122 inhibition): at the top concentration

Activation (miR-122 inhibition), inactive:
CCCc1cc(=O)oc2cc(OCc3nn[nH]n3)ccc12 2.65%
COc1ccccc1CNC(=O)C[C@@H]1CC[C@@H]2[C@H](COc3ccc(NC(C)=O)cc3C(=O)N2C)O1 -2.8%
COc1ccccc1CNC(=O)C[C@@H]1CC[C@H]2[C@@H](COc3ccc(NS(=O)(=O)c4ccc(C)cc4)cc3C(=O)N2C)O1 -6.29%
COc1ccccc1CNC(=O)C[C@H]1CC[C@@H]2[C@@H](COc3ccc(NC(C)=O)cc3C(=O)N2C)O1 -11.1%
COc1ccccc1CNC(=O)C[C@@H]1CC[C@@H]2[C@H](COc3ccc(NS(=O)(=O)c4ccc(C)cc4)cc3C(=O)N2C)O1 -18.5%
COc1ccccc1CNC(=O)C[C@H]1CC[C@@H]2[C@H](COc3ccc(NS(=O)(=O)c4ccc(C)cc4)cc3C(=O)N2C)O1 -17.9%
CCOCc1nnc(NS(C)(=O)=O)s1 -3.47%
CS(=O)(=O)N1N=C(c2ccc(Cl)cc2)CC1c1cccs1 (stereo unspecified) 20.8%
Cc1cccc(-c2nnc(-c3cccc4ccccc34)o2)c1 32.1%
c1ccc2c(c1)ccc1nnnn12 -9.49%
OC(COC(c1ccc(Cl)cc1)c1ccc(Cl)cc1)CN1CCCC1 (stereo unspecified) -20%
COc1ccccc1CNC(=O)C[C@H]1CC[C@@H]2[C@@H](COc3ccc(NC(=O)Nc4ccc(F)c(F)c4)cc3C(=O)N2C)O1 -27.2%
CC1CCCC(NC(=O)COC(=O)c2ccccc2NC(=O)c2ccco2)C1C (stereo unspecified) 6.27%
Nc1nonc1C(=O)N1CCCC1 -0.662%
COc1ccccc1N1CCN(C(=O)c2ccc(Cn3c(=O)[nH]c4ccsc4c3=O)cc2)CC1 13.5%
CCOc1ccccc1N1CCN(C(=O)c2ccc3[nH]c(C)c(C)c3c2)CC1 16.6%
COc1ccccc1N1CCN(C2CC(=O)N(c3cccc(Cl)c3)C2=O)CC1 (stereo unspecified) 6.61%
COC(=O)c1ccc(/C=N/OCC(=O)NC2CCCCCCC2)cc1 7.74%
O=C(CN(C1CCCCC1)S(=O)(=O)c1ccc(Cl)cc1)NCc1cccnc1 24.2%
Cc1ccc(C)c(NC(=O)CSc2nnc(CCNC(=O)OC(C)(C)C)o2)c1 6.18%
Cc1ccc2cc(-c3noc(C(C)(C)C)n3)c(=O)[nH]c2c1 -11.5%
CC(=O)c1cccc(NC(=O)NCc2cccs2)c1 31%
O=c1c[n+]([O-])c2ccccc2n1OCc1c(F)cccc1F 0.654%
COc1ccc(OCCCC(=O)NCCc2ccccc2)cc1 -2.51%
COc1ccc(S(=O)(=O)N2N=C(C)Oc3ccccc3C2=O)cc1 15.6%
COc1ccc(-c2nc(SCc3ccccc3)n(S(C)(=O)=O)n2)cc1 -9.07%
COc1ccc(NC(=O)CCN2C(=O)c3ccccc3C2=O)cc1 14.3%
CC(=O)Nc1nonc1-n1nnc(C(=O)NCc2ccccc2)c1C -10.2%
O=C(CN(Cc1cccs1)S(=O)(=O)c1ccc(S(=O)(=O)NC2CCCCC2)cc1)Nc1ccccc1 -3.3%
C=CCN=C1NN=C(c2ccc3c(c2)OCCO3)CS1 19.4%
CC(=O)N1N=C(c2ccccc2)CC1c1cccs1 (stereo unspecified) 1.31%
CCC(=O)N1[C@H](CN(C)C(C)=O)[C@@H](c2ccc(C3=CCCC3)cc2)[C@@H]1CO 3.62%
C[C@@H]1CN([C@H](C)CO)C(=O)c2cc(NC(=O)Nc3cccc4ccccc34)ccc2O[C@@H]1CN(C)C(=O)Nc1ccccc1 -12.2%
CCNc1nc(N)nc(Oc2ccc(OCCOc3ccccc3)nn2)n1 -13.6%
CCOc1ccccc1NS(=O)(=O)N(C)C -3.18%
C[C@@H]1CN([C@H](C)CO)C(=O)c2cccc(NC(=O)Nc3ccccc3)c2O[C@H]1CN(C)Cc1ccc(C(=O)Nc2ccccc2N)cc1 50%
C[C@@H]1CN([C@@H](C)CO)C(=O)c2cccc(NC(=O)Nc3ccccc3)c2O[C@H]1CN(C)Cc1ccc(C(=O)Nc2ccccc2N)cc1 11.5%
C[C@H]1CN([C@@H](C)CO)C(=O)c2cccc(NC(=O)Nc3ccccc3)c2O[C@H]1CN(C)Cc1ccc(C(=O)Nc2ccccc2N)cc1 40%
C[C@H](CO)N1C[C@H](C)[C@@H](CN(C)C(=O)NC2CCCCC2)Oc2ccc(NC(=O)Nc3cccc4ccccc34)cc2CC1=O 1.35%
CC/C(=N\NC(=O)c1ccc2c(c1)OCO2)C12CC3CC(CC(C3)C1)C2 1.6%
COc1ccc(C(=O)Oc2ccc(C(=S)N3CCOCC3)cc2)cc1 -8.09%
O=C(C(c1ccccc1)c1ccccc1)N1CCOCC1 -2.67%
COc1ccc(C(=O)Nc2nc3c(s2)CCCC3)cc1S(=O)(=O)N1CCCc2ccccc21 4.39%
CCCC#Cc1cnc2c(c1)C(=O)N([C@H](C)CO)C[C@H](C)[C@H](CN(C)C(=O)c1ccccc1)O2 21.1%
COCC(=O)N(C)C[C@@H]1Oc2ncc(C#Cc3cccnc3)cc2C(=O)N([C@H](C)CO)C[C@H]1C 0.781%
C[C@H]1CN([C@@H](C)CO)C(=O)c2cc(C#CC(C)(C)O)cnc2O[C@H]1CN(C)Cc1cncnc1 -18.5% [at 30 µM]
C[C@@H]1CN([C@H](C)CO)C(=O)Cc2cc(NC(=O)Nc3cccc4ccccc34)ccc2O[C@@H]1CN(C)C(=O)NC1CCCCC1 28.5% [at 30 µM]
O=C(NNC(=S)NC1CCCCC1)c1ccc2c(c1)OCO2 31.1%
Cc1ccc(Cl)cc1NC(=S)N(CCCN1CCOCC1)Cc1ccccn1 -1.59%
COCCn1c(C)cc(C(=O)COC(=O)c2cc3c(s2)CCC3)c1C 8.83%
O=C(c1ccccc1)c1ccc(-c2ccc(O)cc2)cc1 36.8%
O=C(OCc1ccccc1Cl)c1ccccc1C(=O)c1ccccc1 37.3%
CC(=O)Nc1ccc(S(=O)(=O)NCCc2ccc(S(N)(=O)=O)cc2)cc1 19.7%
COCC(=O)NC[C@H]1[C@H](c2ccccc2)[C@@H](CO)N1C(=O)c1ccccc1 -6.6%
C[C@H]1CN([C@@H](C)CO)C(=O)Cc2cc(NC(=O)Nc3cccc4ccccc34)ccc2O[C@@H]1CN(C)C(=O)NC1CCCCC1 -0.862%
COC(=O)c1sccc1NC(=S)Nc1ccc(F)cc1 3.83%
CCC1(c2ccc(F)cc2)NC(=O)N(CC(=O)Nc2ccc(-c3nc4ccc(C)cc4s3)cc2)C1=O (stereo unspecified) -7.83%
COc1ccc(CCNC(=O)COC(=O)Cn2cnc3ccccc3c2=O)cc1 -8.09%
Cc1ccc(Nc2nc(C(=O)NCc3ccco3)cs2)cc1 -0.096%
O=c1c2c(nc3nc(SCc4ccccc4)[nH]n13)CCC2 4.6%
Cc1ccc(CSc2nnc(-c3cccnc3)o2)cc1 -6.16%
CN(C[C@H]1N[C@@H](CO)[C@H]1c1ccc(-c2cccc(F)c2)cc1)S(C)(=O)=O -17%
C[C@@H]1CN([C@H](C)CO)C(=O)c2cccc(NS(=O)(=O)c3ccccc3)c2O[C@H]1CN(C)Cc1ccc(C(=O)Nc2ccccc2N)cc1 -2.83%
C[C@H]1CN([C@@H](C)CO)C(=O)c2cccc(NS(=O)(=O)c3ccccc3)c2O[C@H]1CN(C)Cc1ccc(C(=O)Nc2ccccc2N)cc1 36.4% [at 28.5 µM]
CCCCC(O)(CCCC)C(=O)NN(C(=O)OC)c1ccccc1 -6.47%
COc1ccc(C(=O)N[C@H](C(=O)Nc2nc3ccccc3[nH]2)C(C)C)cc1 15.5%
CC(=O)N1[C@H](CNC(=O)C2CC2)[C@H](c2ccc(-c3ccccc3)cc2)[C@@H]1CO 1.49%
O=C(N/N=C/c1cccc(F)c1)c1csc2c1CCCC2 -4.34%
CN1c2ccc(-c3cccc(F)c3)cc2[C@H]2[C@H](CCN2C(=O)C2CC2)[C@H]1CO 10% [at 30 µM]
O=C(NC[C@H]1N[C@H](CO)[C@H]1c1ccccc1)c1ccccc1F 5.44%
CC(C)NC(=O)N1CC[C@@H]2[C@@H](CO)N(C)c3ccc(-c4cccc(F)c4)cc3[C@@H]21 15.3% [at 30 µM]
CC(C)NC(=O)N1[C@H](CO)[C@@H]2c3ccccc3N(C(=O)c3ccccc3F)C[C@@H]21 -8.81%
C[C@@H]1CN([C@H](C)CO)C(=O)c2cccc(NC(=O)C3CCOCC3)c2O[C@H]1CN(C)Cc1ccc2c(c1)OCO2 4.98%
C[C@@H]1CN([C@@H](C)CO)C(=O)c2cccc(NC(=O)C3CCOCC3)c2O[C@@H]1CN(C)Cc1ccc2c(c1)OCO2 0.015%
C[C@@H]1CN([C@@H](C)CO)C(=O)c2cccc(NC(=O)C3CCOCC3)c2O[C@H]1CN(C)Cc1ccc2c(c1)OCO2 6.54%
C[C@@H]1CN([C@H](C)CO)C(=O)c2cccc(NC(=O)C3CCOCC3)c2O[C@@H]1CN(C)Cc1ccc2c(c1)OCO2 -9.26%
Cc1ccccc1N(C(=O)CCCC(=O)Nc1ccccn1)C(C(=O)NC1CCCC1)c1ccc(O)cc1 (stereo unspecified) 27.4%
Cc1c(C(=O)Nc2ccccn2)oc2ccccc12 -5.01%
O=C(NCCCN1CCN(Cc2ccccc2)CC1)c1nnc(Cc2c(F)cccc2Cl)o1 -15.8%
COC(=O)c1c(NC(C)=O)sc(Cc2ccccc2)c1C -7.43%
O=C(Nc1ccccn1)c1cccc(S(=O)(=O)N2CCOCC2)c1 -7.05%
CCC(=O)N1[C@H](CNC(=O)COC)[C@@H](c2ccc(-c3ccccc3)cc2)[C@@H]1CO -7.61%
Cc1ccc(S(=O)(=O)NCCC(=O)Oc2ccc3ccc(=O)oc3c2)cc1 -5.43%
Cc1ccc2[nH]c(CNC(=O)C3CCCCC3)cc2c1 18.1%
C[C@@H]1CN([C@@H](C)CO)C(=O)Cc2cc(NC(=O)Nc3cccc4ccccc34)ccc2O[C@H]1CN(C)C(=O)NC1CCCCC1 -1.72%
COc1ccc(/C=N/NC(=O)COc2ccccc2-c2ccccc2)cc1 41.9%
Cc1ccc(OCC(=O)Nc2cccc3c2CCCC3)cc1C -7.15%
CCOc1ccc(N2C(=O)Nc3ccccc3C2(O)C(=O)NCc2ccc3c(c2)OCO3)cc1 (stereo unspecified) -15.3%
Cc1cc(Cl)c(S(=O)(=O)N2CCCCCC2)cc1OCC(=O)NC1CCCCC1 -10.7%
c1ccc(CSc2nnc(-c3cccnc3)o2)cc1 -14.5%
C=CC(C)n1c(Br)nc2c1c(=O)[nH]c(=O)n2C (stereo unspecified) -9.83%
